Data: the supplement of paper PMC10037445
The full ranking holds about 2,900 compounds; the median of “NF-kB SEAP reporter activity, fold change vs agonist alone” is about 0.99, and the highest 2% start at about 2.6. The full list was thinned out, with the highest values kept by preference.

Assays:
[1] = test system: RAW-Dual; test: NF-kB SEAP reporter activity, fold change vs agonist alone; cytotoxicity flag (confluency mask): not cytotoxic; higher = enhanced NF-kB activity
How it was run: (§1)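 Supernatant from RAW-Dual macrophages was read after 20 hours for IRF by QuantiLuc luminescence and for NF-κB by QuantiBlue absorbance at 620 nm. The cells (50,000 cells/well in DMEM, 384-well plates, 37 °C, 5% CO2) had received 50 nL of library stock by pin tool and, 1 h later, a PRR agonist. Reporter activity is expressed relative to agonist-alone wells as fold change, and wells were flagged cytotoxic if IncuCyte confluency was under 70% of agonist controls in both mask sets.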

[2] = test system: RAW-Dual; test: NF-kB SEAP reporter activity, fold change vs agonist alone; higher = enhanced NF-kB activity
How it was run: as §1

[3] = test system: RAW-Dual; test: NF-kB SEAP reporter activity, fold change vs agonist alone; cytotoxicity flag (confluency mask): cytotoxic (confluency <70% of control); higher = enhanced NF-kB activity
How it was run: as §1

[4] = agonist: ODN 1826 (TLR9) 0.5 ug/mL
[5] = agonist: Pam2CSK4 (TLR2/6) 0.1 ug/mL
[6] = agonist: Pam3CSK4 (TLR2/1) 0.1 ug/mL
[7] = library stock concentration (final ~1000-fold dilution): 10 mM, cytotoxicity flag (confluency mask): cytotoxic (confluency <70% of control), agonist: Imiquimod (TLR7) […]
[8] = library stock concentration (final ~1000-fold dilution): 10 mM, cytotoxicity flag (confluency mask): cytotoxic (confluency <70% of control), agonist: MPLA (TLR4) […]
[9] = library stock concentration (final ~1000-fold dilution): 10 mM, cytotoxicity flag (confluency mask): not cytotoxic, agonist: Imiquimod (TLR7) […]
[10] = library stock concentration (final ~1000-fold dilution): 10 mM, cytotoxicity flag (confluency mask): not cytotoxic, agonist: MPLA (TLR4) […]

## Cn1cc(/C=C/C(=O)c2cccc(F)c2)cc1/C=C/C(=O)NO (library stock concentration (final ~1000-fold dilution): 10 mM)
[1]; agonist: LPS (TLR4) 0.1 ug/mL
  NF-kB SEAP reporter activity: 1.26
[1]; [4]
  NF-kB SEAP reporter activity: 0.787
[1]; [5]
  NF-kB SEAP reporter activity: 0.605
[1]; [6]
  NF-kB SEAP reporter activity: 0.528

## O=C(/C=C/c1cccc(S(=O)(=O)Nc2ccccc2)c1)NO
[2]; [7]
  NF-kB SEAP reporter activity: 2.39
[2]; [8]
  NF-kB SEAP reporter activity: 2.58

## Cn1cc(/C=C/C(=O)c2cccc(F)c2)cc1/C=C/C(=O)NO
[2]; [9]
  NF-kB SEAP reporter activity: 0.803
[2]; [10]
  NF-kB SEAP reporter activity: 1.06

## CC(=O)Oc1cc2c(s1)CCN(C(C(=O)C1CC1)c1ccccc1F)C2.Cl (stereo not drawn)
[2]; [10]
  NF-kB SEAP reporter activity: 0.869

## CC(=O)Oc1cc2c(s1)CCN(C(C(=O)C1CC1)c1ccccc1F)C2.Cl (stereo not drawn) (library stock concentration (final ~1000-fold dilution): 10 mM)
[1]; agonist: LPS (TLR4) 0.1 ug/mL
  NF-kB SEAP reporter activity: 0.766
[1]; [4]
  NF-kB SEAP reporter activity: 0.821
[1]; [5]
  NF-kB SEAP reporter activity: 0.958
[1]; [6]
  NF-kB SEAP reporter activity: 0.688

## C=CC(=O)N1CC/C(=C\c2ccc(F)c([N+](=O)[O-])c2)C(=O)/C(=C/c2ccc(F)c([N+](=O)[O-])c2)C1 (library stock concentration (final ~1000-fold dilution): 10 mM)
[1]; agonist: LPS (TLR4) 0.1 ug/mL
  NF-kB SEAP reporter activity: 0.222
[1]; [4]
  NF-kB SEAP reporter activity: 0.198
[1]; [5]
  NF-kB SEAP reporter activity: 0.0699
[1]; [6]
  NF-kB SEAP reporter activity: 0.144

## C=CC(=O)N1CC/C(=C\c2ccc(F)c([N+](=O)[O-])c2)C(=O)/C(=C/c2ccc(F)c([N+](=O)[O-])c2)C1
[2]; [9]
  NF-kB SEAP reporter activity: 0.151
[2]; [10]
  NF-kB SEAP reporter activity: 0.267

## CC1CNC(=O)c2cnn3ccc(nc23)NC(C)c2cc(F)ccc2O1 (stereo not drawn) (library stock concentration (final ~1000-fold dilution): 10 mM)
[1]; agonist: LPS (TLR4) 0.1 ug/mL
  NF-kB SEAP reporter activity: 1.58
[1]; [4]
  NF-kB SEAP reporter activity: 0.9
[1]; [5]
  NF-kB SEAP reporter activity: 0.5
[1]; [6]
  NF-kB SEAP reporter activity: 0.422

## CC1CNC(=O)c2cnn3ccc(nc23)NC(C)c2cc(F)ccc2O1 (stereo not drawn)
[2]; [9]
  NF-kB SEAP reporter activity: 0.753
[2]; [10]
  NF-kB SEAP reporter activity: 0.916

## N#Cc1cc(-c2ccnc(Nc3ccc(N4CCOCC4)cc3)n2)ccc1OC1CCOCC1
[2]; [9]
  NF-kB SEAP reporter activity: 1.85
[2]; [10]
  NF-kB SEAP reporter activity: 2.02

## N#CCNC(=O)c1ccc(-c2ccnc(Nc3ccc(N4CCOCC4)cc3)n2)cc1 (library stock concentration (final ~1000-fold dilution): 10 mM)
[1]; agonist: LPS (TLR4) 0.1 ug/mL
  NF-kB SEAP reporter activity: 0.233
[1]; [4]
  NF-kB SEAP reporter activity: 1.01
[1]; [5]
  NF-kB SEAP reporter activity: 0.233
[1]; [6]
  NF-kB SEAP reporter activity: 1.08

## N#Cc1cc(-c2ccnc(Nc3ccc(N4CCOCC4)cc3)n2)ccc1OC1CCOCC1 (library stock concentration (final ~1000-fold dilution): 10 mM)
[1]; agonist: LPS (TLR4) 0.1 ug/mL
  NF-kB SEAP reporter activity: 0.526
[1]; [4]
  NF-kB SEAP reporter activity: 1.39
[1]; [5]
  NF-kB SEAP reporter activity: 0.463
[1]; [6]
  NF-kB SEAP reporter activity: 3.66

## O=C(Nc1ccc(-c2ccnc(Nc3ccc(N4CCOCC4)cc3)n2)cc1)C1CCCN1 (stereo not drawn)
[2]; [9]
  NF-kB SEAP reporter activity: 1.6
[2]; [10]
  NF-kB SEAP reporter activity: 2.46

## N#CCNC(=O)c1ccc(-c2ccnc(Nc3ccc(N4CCOCC4)cc3)n2)cc1
[2]; [9]
  NF-kB SEAP reporter activity: 1.02
[2]; [10]
  NF-kB SEAP reporter activity: 0.925

## O=C(Nc1ccc(-c2ccnc(Nc3ccc(N4CCOCC4)cc3)n2)cc1)C1CCCN1 (stereo not drawn) (library stock concentration (final ~1000-fold dilution): 10 mM)
[1]; agonist: LPS (TLR4) 0.1 ug/mL
  NF-kB SEAP reporter activity: 1.86
[1]; [4]
  NF-kB SEAP reporter activity: 0.272
[1]; [5]
  NF-kB SEAP reporter activity: 1.05
[1]; [6]
  NF-kB SEAP reporter activity: 1.67

## CN1CCN(CC(=O)N2c3ccccc3C(=O)Nc3cccnc32)CC1.Cl.Cl
[2]; library stock concentration (final ~1000-fold dilution): 10 mM water, cytotoxicity flag (confluency mask): not cytotoxic, agonist: Imiquimod (TLR7) […]
  NF-kB SEAP reporter activity: 0.949
[2]; library stock concentration (final ~1000-fold dilution): 10 mM water, cytotoxicity flag (confluency mask): not cytotoxic, agonist: MPLA (TLR4) […]
  NF-kB SEAP reporter activity: 1.01

## CN1CCN(CC(=O)N2c3ccccc3C(=O)Nc3cccnc32)CC1.Cl.Cl (library stock concentration (final ~1000-fold dilution): 10 mM water)
[1]; agonist: LPS (TLR4) 0.1 ug/mL
  NF-kB SEAP reporter activity: 1.25
[1]; [4]
  NF-kB SEAP reporter activity: 1.15
[1]; [5]
  NF-kB SEAP reporter activity: 1.16
[1]; [6]
  NF-kB SEAP reporter activity: 1.06

## Cl.O=S(=O)(c1cccc2c(I)cccc12)N1CCCNCC1 (library stock concentration (final ~1000-fold dilution): 10 mM)
[1]; agonist: LPS (TLR4) 0.1 ug/mL
  NF-kB SEAP reporter activity: 0.746
[1]; [4]
  NF-kB SEAP reporter activity: 0.722
[1]; [5]
  NF-kB SEAP reporter activity: 0.626
[1]; [6]
  NF-kB SEAP reporter activity: 0.568

## Cl.O=S(=O)(c1cccc2c(I)cccc12)N1CCCNCC1
[2]; [9]
  NF-kB SEAP reporter activity: 0.797
[2]; [10]
  NF-kB SEAP reporter activity: 1.12

## CONC(=O)Nc1ccc(-c2sc3c(c2CN(C)C)c(=O)n(-c2ccc(OC)nn2)c(=O)n3Cc2c(F)cccc2F)cc1 (library stock concentration (final ~1000-fold dilution): 10 mM)
[3]; agonist: LPS (TLR4) 0.1 ug/mL
  NF-kB SEAP reporter activity: 3.39
[3]; [4]
  NF-kB SEAP reporter activity: 0.26
[3]; [5]
  NF-kB SEAP reporter activity: 1.01
[3]; [6]
  NF-kB SEAP reporter activity: 1.88

## CONC(=O)Nc1ccc(-c2sc3c(c2CN(C)C)c(=O)n(-c2ccc(OC)nn2)c(=O)n3Cc2c(F)cccc2F)cc1
[2]; [7]
  NF-kB SEAP reporter activity: 2.02
[2]; [8]
  NF-kB SEAP reporter activity: 2.5

## CC(C)CCNC(=O)C(CC(C)C)NC(=O)C1OC1C(=O)O (stereo not drawn)
[2]; [9]
  NF-kB SEAP reporter activity: 0.94
[2]; [10]
  NF-kB SEAP reporter activity: 1.17

## CC(C)CCNC(=O)C(CC(C)C)NC(=O)C1OC1C(=O)O (stereo not drawn) (library stock concentration (final ~1000-fold dilution): 10 mM)
[1]; agonist: LPS (TLR4) 0.1 ug/mL
  NF-kB SEAP reporter activity: 1.03
[1]; [4]
  NF-kB SEAP reporter activity: 1.02
[1]; [5]
  NF-kB SEAP reporter activity: 1
[1]; [6]
  NF-kB SEAP reporter activity: 1.19

## Br.NC(=O)C(c1ccccc1)(c1ccccc1)C1CCN(CCc2ccc3c(c2)CCO3)C1 (stereo not drawn) (library stock concentration (final ~1000-fold dilution): 10 mM)
[1]; agonist: LPS (TLR4) 0.1 ug/mL
  NF-kB SEAP reporter activity: 0.967
[1]; [4]
  NF-kB SEAP reporter activity: 0.467
[1]; [5]
  NF-kB SEAP reporter activity: 0.82
[1]; [6]
  NF-kB SEAP reporter activity: 0.919

## Br.NC(=O)C(c1ccccc1)(c1ccccc1)C1CCN(CCc2ccc3c(c2)CCO3)C1 (stereo not drawn)
[2]; [9]
  NF-kB SEAP reporter activity: 1.02
[2]; [10]
  NF-kB SEAP reporter activity: 0.984
